# Measured values reported in PubChem BioAssay (NCATS).
# “And” between values parts separate entries of the source, which are not always exact repeats. Equal entries are not always repeated. Records with an inconclusive call do not appear. The source made the active and inactive calls. Calls come from the whole dose curve; as a rule, active = well fitted cell-killing curve with a large enough effect; inconclusive = small, poorly fitted or top-dose-only effect; inactive = flat fitted curve, though single readings scatter.
# Test: Cellular viability qHTS for adrenocortical cancer (ACC) cell line SW-13 (AID 1963989);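 note: cells grown in serum-free medium with ITS supplement; % is set by controls: 0 for no effect and ±100 for the full control effect; nearly all actives have a fitted effect of over 65% in size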
# Conditions: SW-13 ACC cells viability, CellTiter-Glo, 48 h; activity (max response): active compounds read low
# Summary of the method: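 Viability was read as CellTiter-Glo luminescence after 48 h compound treatment (up to 46 uM final) of SW-13 cells grown serum-free; titration curves were fit with a four-parameter logistic model to give IC50 and efficacy.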
row,Structure (SMILES),activity (max response)
1,COc1ncc(Nc2ncc([C@H](C)N3CCN(S(C)(=O)=O)CC3)cc2-c2nc(C)nc(N)n2)cc1F,-5.36% (inactive)
2,Cc1[nH]cnc1-c1ccc(Cl)cc1,8.54% (inactive)
3,COCCc1ccc(OCC(O)CNC(C)C)cc1 (configuration not stated),-3.54% (inactive)
4,CC1(C)S[C@@H]2[C@H](N=CN3CCCCCC3)C(=O)N2[C@H]1C(=O)O,3.39% (inactive)
5,CN1CC[C@@H](NC(=O)Nc2ccc(C#N)cc2)C[C@@H]1c1nc2ccccc2[nH]1,-1.78% (inactive)
6,CC1(C)O[C@@H]2C[C@H]3[C@@H]4CCC5=CC(=O)C=C[C@]5(C)[C@@]4(F)[C@@H](O)C[C@]3(C)[C@]2(C(=O)CO)O1,4.2% (inactive) and -2% (inactive)
7,O=C(O)CCCC[C@@H]1SC[C@@H]2NC(=O)N[C@@H]21,-0.523% (inactive)

# Test: Cellular viability qHTS for adrenocortical cancer (ACC) cell line NCI-H295R (AID 1963990); note: nearly all actives have a fitted effect of over 60% in size; note: potency is the fitted concentration of half-maximal effect;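 for activity change, negative = viability loss: 0% = DMSO only wells and -100% = full killing with cytotoxic reference compound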
# Conditions: CellTiter-Glo ATP luminescence, 48 h; series mostly up to 46.1 µM; activity change, negative = viability loss: at the top concentration
# Summary of the method: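 CellTiter-Glo ATP luminescence, read 48 h after compound addition, measured viability of NCI-H295R adrenocortical cells grown serum-free with ITS. Final concentrations spanned up to 46 uM. Data normalized to DMSO and doxorubicin, fitted for IC50 and maximal response.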
Structure (SMILES),Potency,"activity change, negative = viability loss"
O=C(N/N=C/c1ccc([N+](=O)[O-])o1)c1ccc(O)cc1,7.31 µM (active),–
COc1ncc(Nc2ncc([C@H](C)N3CCN(S(C)(=O)=O)CC3)cc2-c2nc(C)nc(N)n2)cc1F,0.224 µM (active),–
CN1CCN(c2ccc(Nc3ncc4cc(C#N)c(=O)n(C5CCCC5)c4n3)cc2)CC1,–,-16.4% (inactive)
C#Cc1cccc(Nc2ncnc3cc4c(cc23)OCCOCCOCCO4)c1,11.2 µM (active),–
Cc1[nH]cnc1-c1ccc(Cl)cc1,–,-19.2% (inactive)
Fc1ccc2[nH]ccc2c1-c1nc(N2CCOCC2)c2sc(CN3CCN(CC4CC4)CC3)cc2n1,31.6 µM (active),–
CNc1ncc2cc(-c3cc(NC(=O)NCCC(C)(C)C)c(F)cc3C)c(C)nc2n1,17.8 µM (active),–
C[C@@H]1C[C@H](N)C[C@H](c2ccncc2NC(=O)c2ccc(F)c(-c3c(F)cccc3F)n2)C1,28.2 µM (active),–
COCCc1ccc(OCC(O)CNC(C)C)cc1 (configuration not stated),–,3.08% (inactive)
CC[C@]12CCCN3CCc4c(n(c5ccccc45)C(=O)C1)[C@@H]32,5.8 µM (active),–
O=C(/C=C/c1ccccc1)NCCO,14.6 µM (active),–
Cc1ccc(Nc2ncc3c(n2)N(C)C(=O)N(c2cc(NC(=O)c4cccc(C(F)(F)F)c4)ccc2C)C3)cn1,–,10.6% (inactive)
CS(=O)(=O)Nc1cc2occ(NC=O)c(=O)c2cc1Oc1ccccc1,–,-18.1% (inactive)
CN(C)CCC[C@@]1(c2ccc(F)cc2)OCc2cc(C#N)ccc21,–,-1.2% (inactive)
CC1(C)S[C@@H]2[C@H](N=CN3CCCCCC3)C(=O)N2[C@H]1C(=O)O,–,-2.23% (inactive)
CC[N+]1(CC)CCC(=C(c2ccccc2)c2ccccc2)C1C (configuration not stated),–,-1.04% (inactive)
COC(=O)c1ccc([C@H]2c3[nH]c4ccccc4c3C[C@H](C(=O)OC)N2C(=O)CCl)cc1,0.0891 µM (active),–
CCC(=O)c1ccc2c(c1)N(CCCN(C)C)c1ccccc1S2,14.6 µM (active),–
C=CC(=O)Nc1cc(N2CCN(CC)CC2)ccc1Nc1cc(N(C)C(=O)Nc2c(Cl)c(OC)cc(OC)c2Cl)ncn1,–,-0.0877% (inactive)
NS(=O)(=O)c1cc2c(cc1Cl)NC(CC1CCCC1)NS2(=O)=O (configuration not stated),–,-11.8% (inactive)

Structure (SMILES),Potency,"activity change, negative = viability loss"
COc1cc2ncnc(Nc3cccc(Cl)c3F)c2cc1OC(=O)N1CCN(C)C[C@H]1C,–,-18.8% (inactive)
CC(NN)c1ccccc1 (configuration not stated),–,-14.6% [at 20 µM] (inactive)
CN1CCC[C@@H]1CCO[C@](C)(c1ccccc1)c1ccc(Cl)cc1,20.6 µM (active),–
CN1CC[C@@H](NC(=O)Nc2ccc(C#N)cc2)C[C@@H]1c1nc2ccccc2[nH]1,–,6.73% (inactive)
CC1(C)O[C@@H]2C[C@H]3[C@@H]4CCC5=CC(=O)C=C[C@]5(C)[C@@]4(F)[C@@H](O)C[C@]3(C)[C@]2(C(=O)CO)O1,inactive,–
Cc1nc([C@](C)(O)CO)sc1-c1cnc(N)c(O[C@H](C)c2cc(F)ccc2-n2nccn2)c1,2.82 µM (active),–
O=C(NOCC(O)CO)c1ccc(F)c(F)c1Nc1ccc(I)cc1F (configuration not stated),–,-15.1% (inactive)
COc1cc2c(NC3CCN(C)CC3)nc(N3CCCN(C)CC3)nc2cc1OCCCN(C)C,–,-3.5% (inactive)
O=C(O)CCCC[C@@H]1SC[C@@H]2NC(=O)N[C@@H]21,–,-23.2% (inactive)
CN(C(=O)CN(CCO)CC(=O)N(C)C(C)(C)Cc1ccccc1)C(C)(C)Cc1ccccc1,23.1 µM (active),–
CC(C)(CNC(=O)c1cccc(-c2noc(C(F)(F)F)n2)c1)c1coc(-c2ccccc2)n1,–,-11.2% (inactive)
c1cc(Nc2cc(C3CC3)[nH]n2)nc(Nc2ccc3nc[nH]c3c2)n1,8.91 µM (active),–
O=c1cc(-c2ccccc2)oc2ccccc12,–,-14.3% [at 92.7 µM] (inactive)
Cc1cc(N2CCOCC2)ccc1Nc1nc(NC2CCCCC2)c2[nH]cnc2n1,28.2 µM (active),–
CCOC(=O)[C@H](CCc1ccccc1)N[C@@H](C)C(=O)N1Cc2ccccc2C[C@H]1C(=O)O,16.4 µM (active),–
CC(C)[C@](O)(c1ccc2cc(OC(F)F)c(OC(F)F)cc2c1)c1cn[nH]n1,25.1 µM (active),–
CCN(CC)CCNC(=O)c1c(C)[nH]c(/C=C2/C(=O)Nc3ccc(-c4csc(-c5ccccc5)n4)cc32)c1C,3.55 µM (active),–
CCCOc1ccc(CCc2nc3cc(-c4c(C)noc4C)ccc3n2CCN2CCOCC2)cc1,22.4 µM (active),–
O=C(O)c1ccccc1Nc1cccc(C(F)(F)F)c1,–,-20.9% (inactive)
COc1ccc(S(=O)(=O)N[C@@H](CNc2nc(C)nc(N3CCC(c4ccc5c(n4)NCCC5)CC3)c2C)C(=O)O)cc1,–,-17.7% (inactive)
